Laboratory results reported in PubChem BioAssay (EPA / NIEHS).
Inconclusive results are not listed. The source made the active and inactive calls. How the source made its calls: active means hit-call score of the fitted dose curve at least 0.9, where 1 is the maximum; inconclusive means response in the unintended direction; inactive means score below 0.9.

These compounds were tested on sulfotransferase (SULT2A), SULT2A1 (gene 6822) (assay: CLD_SULT2A_24hr: CellzDirect (CLD) Gene Expression Assay for sulfotransferase (SULT2A) at 24 hours (AID 2283694);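 on AC50: potency for increased SULT2A1 mRNA level as induction over DMSO baseline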).
Procedure: CLD_24hr is a cell-based, multiplexed-readout assay that uses hepatocyte, a human liver primary cell, with measurements taken at 24 hours after chemical dosing in a 96-well plate.CLD_SULT2A_24hr is one of 16 assay component(s) measured or calculated from the CLD_24hr assay. It is designed to make measurements of mRNA induction, a form of inducible reporter, as detected with chemiluminescence signals by Quantitative Nuclease Protection Assay (qNPA) technology.Data from the assay component CLD_SULT2A_24hr was analyzed at the endpoint, CLD_SULT2A_24hr, in the positive analysis fitting direction relative to DMSO as the negative control and baseline of activity. Using a type of inducible reporter, gain-of-signal activity can be used to understand changes in the reporter gene as they relate to the gene SULT2A1. Furthermore, this assay endpoint can be referred to as a primary readout. To generalize the intended target to other relatable targets, this assay endpoint is annotated to the transferase intended target family, where subfamily is sulfotransferase.
Human hepatocyte cultures were treated daily for two consecutive days with fresh dosing solutions containing appropriate concentrations of the 320 ToxCast chemicals (chemical identities were blinded to CellzDirect and other ToxCast collaborators), vehicle control (0.2% DMSO), and positive control inducers as summarized in Table 1. Due to the large number of treatment groups and chemicals examined, the ToxCast chemicals were divided into two groups (spanning two independent cultures of hepatocytes from separate donor preparations (Hu778: ToxCast plates 1 and 2; Hu776: ToxCast plates 3 and 4). Each preparation of human hepatocyte cultures was treated with respective vehicle control, medium only control, set of six positive controls/reference chemicals for the five hepatic receptor pathways, and a subset of eight of the ToxCast chemicals (indoxacarb, pyrithiobac-sodium, norflurazon, cyhalofop-butyl, methomyl, thiram, acetochlor, and propiconazole). These replicate data, coupled with internal replicates designed within the blinded ToxCast chemical library, provided additional data to evaluate interindividual differences between hepatocyte preparations and their potential impact on chemical profiles.Cell morphology and integrity were evaluated using phase-contrast microscopy as an indicator of hepatocyte cell health (Tyson & Green, 1987). Cultures for each treatment group (i.e., media, vehicle [0.2% DMSO], positive control inducers [multiple concentrations], and the ToxCast chemicals [multiple concentrations]) were observed and cell morphology was assessed relative to vehicle control cultures at each harvest time point (0, 6, 24, or 48 h). […] Images were evaluated at the conclusion of the study to assess changes in cell integrity and account for the effects of chemical exposure on uncharacteristic changes in concentration-dependent gene expression profiles. The results from these determinations of apparent cytotoxicity were annotated (yes/no) alongside the corresponding qNPA data for reference.At the conclusion of each treatment period, hepatocyte cultures (96-well) were washed with 1 volume of HBSS, lysed by addition of 25 ul ArrayPlate lysis buffer (HTG, Tucson, AZ), and 70 ul/well of Denaturation Oil, denatured by incubation at 95C for 10 min, and frozen at approximately -70C until analysis by nuclease protection assay (qNPA) (Roberts et al., 2007). For qNPA analysis, cell lysates were thawed at 50C for approximately 30 min, qNPA probes were added, and samples were incubated at 95C for 10 min to begin the detection process by denaturing the target RNA, dissociating the duplexes and secondary structure hybridization. At the conclusion of the hybridization period, S1 nuclease reagent was added to each sample to digest all nonprotected nucleotides at 50C for 60-90 min. […]
In the case of `COC(=O)C(C)Oc1ccc(Oc2ccc(Cl)cc2Cl)cc1` (configuration not stated), the outcome is reported as “inactive”. `N#Cc1cc(Br)c(O)c(Br)c1` was tested, and the outcome was “inactive”. `OC(c1ccc(Cl)cc1)(c1cncnc1)c1ccccc1Cl` (configuration not stated) was tested, and the outcome was “inactive”. `Cc1ccc(-c2c(Cl)nc(C#N)n2S(=O)(=O)N(C)C)cc1` was tested, and the outcome was “inactive”. For `CCNc1nc(Cl)nc(NC(C)C)n1`, the outcome was “inactive”. For `COc1nc(C)nc(NC(=O)NS(=O)(=O)c2ccccc2Cl)n1`, the outcome was “inactive”. With `CC(C)(C)c1ccc(CSc2cnn(C(C)(C)C)c(=O)c2Cl)cc1` the AC50 was 20 µM (active). `COP(=S)(OC)Oc1nc(Cl)c(Cl)cc1Cl` was tested, and the outcome was “inactive”. In the case of `C=CC1(C)OC(=O)N(c2cc(Cl)cc(Cl)c2)C1=O` (configuration not stated), the outcome is reported as “inactive”. With `C#CCOS(=O)OC1CCCCC1Oc1ccc(C(C)(C)C)cc1` (configuration not stated) the outcome was “inactive”. With `CC(C)Oc1cc(-n2nc(C(C)(C)C)oc2=O)c(Cl)cc1Cl` the outcome was “inactive”. For `CCNc1nc(Cl)nc(NCC)n1`, the outcome was “inactive”. With `COc1cnc(OC)n2nc(NS(=O)(=O)c3c(OCC(F)F)cccc3C(F)(F)F)nc12` the outcome was “inactive”. With `CCOc1cc(Oc2ccc(C(F)(F)F)cc2Cl)ccc1[N+](=O)[O-]` the outcome was “inactive”. With `COc1nc(C)nc(NC(=O)NS(=O)(=O)c2ccccc2CCC(F)(F)F)n1` the outcome was “inactive”. In the case of `COc1ccc(C(c2ccc(OC)cc2)C(Cl)(Cl)Cl)cc1`, the outcome is reported as “inactive”. In the case of `CCCC1COC(Cn2cncn2)(c2ccc(Cl)cc2Cl)O1` (configuration not stated), the outcome is reported as “inactive”. With `N#CC(CCc1ccc(Cl)cc1)(Cn1cncn1)c1ccccc1` (configuration not stated) the outcome was “inactive”. For `CCCCNC(=O)OCC#CI`, the outcome was “inactive”. For `COC(=O)c1ccccc1C(=O)OC`, the outcome was “inactive”. For `CCOP(=S)(OCC)SCn1c(=O)oc2cc(Cl)ccc21`, the outcome was “inactive”. With `CCOC(=O)CC(SP(=S)(OC)OC)C(=O)OCC` (configuration not stated) the outcome was “inactive”. In the case of `COC(=O)N(OC)c1ccccc1COc1ccn(-c2ccc(Cl)cc2)n1`, the outcome is reported as “inactive”. With `COC(=O)C=C(C)OP(=O)(OC)OC` the outcome was “inactive”. For `CO/C=C(/C(=O)OC)c1ccccc1Oc1cc(Oc2ccccc2C#N)ncn1`, the outcome was “inactive”. For `C=CCC1=C(C)[C@@H](OC(=O)[C@@H]2[C@@H](C=C(C)C)C2(C)C)CC1=O`, the outcome was “inactive”. In the case of `CCON=C(CC)C1=C(O)CC(c2c(C)cc(C)cc2C)CC1=O` (configuration not stated), the outcome is reported as “inactive”. In the case of `O=C(O)c1nc(Cl)ccc1Cl`, the outcome is reported as “inactive”. In the case of `CCCCOC(=O)c1ccccc1C(=O)OCCCC`, the outcome is reported as “inactive”. `CCCCC(CC)COC(=O)c1ccccc1C(=O)OCC(CC)CCCC` (configuration not stated) was tested, and the outcome was “inactive”. In the case of `CCCN(CCC)c1c([N+](=O)[O-])cc(S(N)(=O)=O)cc1[N+](=O)[O-]`, the AC50 is reported as 20 µM (active). In the case of `CC1COC(Cn2cncn2)(c2ccc(Oc3ccc(Cl)cc3)cc2Cl)O1` (configuration not stated), the outcome is reported as “inactive”. In the case of `O=C(O)COc1nc(Cl)c(Cl)cc1Cl`, the outcome is reported as “inactive”. In the case of `CNC(=S)S`, the outcome is reported as “inactive”. `N#Cc1nn(-c2c(Cl)cc(C(F)(F)F)cc2Cl)c(N)c1S(=O)C(F)(F)F` (configuration not stated) was tested, and the AC50 was 2.43 µM (active). In the case of `CCc1nn(C)c(C(=O)NCc2ccc(C(C)(C)C)cc2)c1Cl`, the AC50 is reported as 3.71 µM (active). In the case of `CCOC(=O)C(Cl)Cc1cc(-n2nc(C)n(C(F)F)c2=O)c(F)cc1Cl` (configuration not stated), the outcome is reported as “inactive”.
